# Reference: PubChem BioAssay AID504832 (National Center for Advancing Translational Sciences (NCATS), 2011)
# Screen size: about 310,000 compounds; about 18,000 (5.8%) were called active. Inconclusive results (about 22%) are left out. The call rests on the fitted dose curve; in most records, active means well fitted inhibition curve with a large enough effect; inconclusive means small, poorly fitted or top-dose-only effect, or another doubt; inactive means no such curve, though single readings can be large or run the other way. The sample as a whole holds a higher share of actives than the screen did.
# Test: Primary qHTS for delayed death inhibitors of the malarial parasite plastid, 48 hour incubation
# Conditions: P. falciparum luciferase growth in erythrocytes; series mostly up to 28.7 µM; activity change, negative = inhibition: at the top concentration
# Outline: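 Luminescence readout; reporter = integrated firefly luciferase in P. falciparum. RBC culture at 2% hematocrit, 0.1% parasitemia final, 37 C/5% CO2; decreased signal taken as growth inhibition.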
# On the % scale 0 is the no-effect control and ±100 the full control effect; potency means the concentration at half of the fitted maximal effect.
SMILES,"activity change, negative = inhibition",Potency
COCCNc1ccc(-c2n[nH]c(=O)c3ccccc23)cc1[N+](=O)[O-],,4.65 µM (active)
CC1(C)O[C@@H]2[C@H](O1)[C@@H](CO)O[C@H]2n1c(N2CCCCC2)nc2c(N)ncnc21,-1.31% (inactive),
Cc1cc2c(cc1C)NC(c1ccccn1)C1=C(CC(C)(C)CC1=O)N2 (configuration not stated),,10.4 µM (active)
O=c1ccc2cc(S(=O)(=O)NCCCc3ccccc3)ccc2[nH]1,-2.29% (inactive),
COc1ccc(-n2ncc3c2CC(C)(C)CC3NC(=O)CCc2c(C)nn(C)c2C)cc1 (configuration not stated),-1.16% (inactive),
Cc1c(Cl)cccc1NC(=S)N(Cc1ccccc1)Cc1cccnc1,,10.4 µM (active)
COc1ccccc1N1CCN(S(=O)(=O)c2ccc(Cl)cc2)CC1,1.21% [at 0.00184 µM] (inactive),
CCOC(=O)C1=C(CC)Nc2ccccc2N=C1N,10.7% (inactive),
Cc1cc(C(F)(F)F)nc(SCC(=O)Nc2nccs2)n1,11.1% (inactive),
Cc1cc(-c2csc(N)n2)c(C)n1Cc1ccccc1,,11.7 µM (active)
COCc1c(C(=O)N/N=C(\C)c2ccncc2)nnn1-c1nonc1N,29.9% (inactive),
Cc1ccc(S(=O)(=O)N2CCC(N3CCCCCC3)CC2)cc1,-21% (inactive),
COc1cc(OC)cc(C(=O)NC2CCN(C(=O)N3c4ccccc4Sc4ccccc43)CC2)c1,,13.1 µM (active)
COc1ccc(NC(=O)c2cccc(Cl)c2)c[n+]1[O-],-14.8% (inactive),
CC(C)(C)c1ccc(NC(=O)COC(=O)CCc2nc3ccccc3c(=O)[nH]2)cc1,36.9% (inactive),
OC(c1ccc(Cl)cc1)C(CN1CCOCC1)c1ccccc1 (configuration not stated),,2.33 µM (active)
O=C1C(Cc2ccc(O)cc2)NC(=S)N1Cc1ccccc1 (configuration not stated),,2.94 µM (active)
CCN(C(=O)CSc1nnnn1-c1ccccc1OC)C1CCS(=O)(=O)C1 (configuration not stated),-20.5% (inactive),
COc1ccccc1CSc1nc2ccccc2[nH]1,9.15% (inactive),
Cn1c(=N)n(CC(O)c2ccccc2)c2ccccc21 (configuration not stated),80.1% (inactive),
O=C(O)c1cccnc1Sc1ncnc2sc3c(c12)CCC3,-7.35% (inactive),
CCCc1c(C(=O)N/N=C(\C)CCc2ccc(OC)cc2)nnn1-c1nonc1N,25.2% (inactive),
COc1ccc(S(=O)(=O)N2CCN(C(C)C(=O)Nc3ccc(C(C)C)cc3)CC2)cc1 (configuration not stated),,10.4 µM (active)

SMILES,"activity change, negative = inhibition",Potency
CCn1cc(C(=O)N2CC(C)CC(C)C2)c(=O)c2cc(S(=O)(=O)N3CCCC3)ccc21 (configuration not stated),3.58% (inactive),
COc1ccc(CCNC(=O)CN(C)S(=O)(=O)c2ccc3nc(C)sc3c2)cc1OC,-21.8% (inactive),
C=CCc1ccccc1OCC(O)CN1CCN(CCO)CC1 (configuration not stated),-12.8% (inactive),
COc1ccccc1C(=O)NC(CCSC)C(=O)N1CCN(C(C)=O)CC1 (configuration not stated),0% (inactive),
CN(Cc1ccccc1)C(=O)c1cccc(C(=O)N(C)Cc2ccccc2)c1,4.36% (inactive),
COc1cccc(OCc2cc(C(=O)N3CCN(C(=O)c4ccco4)CC3)no2)c1,-6.87% (inactive),
COc1ccc(OCC(=O)Nc2cc(C)c(Cl)cc2OC)c([N+](=O)[O-])c1,36% (inactive),
CC(C)CCN(C(=O)c1csnn1)C(C(=O)NC1CCCC1)c1ccccc1 (configuration not stated),5.81% (inactive),
CCOC(=O)c1sc(NC(=O)c2sc(C)nc2C)nc1C,19.2% (inactive),
O=C(CN1CCCCCC1)Nc1ccc(S(=O)(=O)N2CCCCC2)cc1,-21.4% (inactive),
O=C(CN1C(=O)S/C(=C\c2ccccc2F)C1=O)NCCCn1ccnc1,-4.46% (inactive),
Fc1ccccc1C(c1nnnn1Cc1ccc2c(c1)OCO2)N1CCN(Cc2ccccc2)CC1 (configuration not stated),,6.57 µM (active)
CCN1CCN(c2ccc(S(=O)(=O)N3CCCCC3)cc2NC(=O)Cc2c(Cl)cccc2Cl)CC1,-11.9% (inactive),
COc1ccc(CNC(=O)CN2CCC(n3nnc4cc(F)ccc43)CC2)cc1,-23.1% (inactive),
Cc1cn([C@H]2CC(F)[C@@H](CO)O2)c(=O)[nH]c1=O (some centres not stated),0.676% (inactive),
c1ccc2sc(N3CCNCC3)nc2c1,13.3% (inactive),
O=C1COc2ccc(S(=O)(=O)NCCc3ccc(Cl)cc3)cc2N1,-15.4% (inactive),
CC(Oc1ccc(Br)cc1)C(=O)NCC(c1ccco1)N1CCCCC1 (configuration not stated),,11.7 µM (active)
Cc1nn(CC(=O)N2CCCCC2)c(=O)c2nn(-c3ccccc3)c(C)c12,-5.66% (inactive),
CN1CCC[C@@H]1CCO[C@](C)(c1ccccc1)c1ccc(Cl)cc1,,12 µM (active)
Cc1cccc(OCC(=O)NC2CC(C)(C)NC(C)(C)C2)c1,9.53% (inactive),
COCCNC(=O)CN(C(=O)CCC(=O)Nc1cc(C)on1)c1ccc(C)cc1C,-0.34% (inactive),
C=CCC(NC(=O)Cc1ccccc1)C(=O)NCCC (configuration not stated),20.5% (inactive),

SMILES,"activity change, negative = inhibition",Potency
COc1ccccc1/C=N\Nc1cc(C)nc(-n2nc(C)cc2C)n1,,1.65 µM (active)
Cc1c(S(=O)(=O)N2CC(C)CC(C)C2)c(=O)n(C)c(=O)n1C (configuration not stated),6.23% (inactive),
O=C(Nc1cccc2cccnc12)c1cccc(Cl)c1,4.48% (inactive),
O=C(N/N=C/c1ccoc1)c1ccc(Cl)cc1Cl,5.69% (inactive),
O=C(Nc1ccnc(-c2ccncc2)n1)c1cccs1,,11.7 µM (active)
Cc1ccc(S(=O)(=O)N2CCN(C)CC2)cc1,0% (inactive),
CC(C)(C)C1CCC(C(=O)NCC(c2cccs2)N2CCOCC2)CC1 (configuration not stated),-4.52% (inactive),
O=C(O)c1ccc(Cn2c(=S)[nH]c3cc(Cl)ccc3c2=O)cc1,12.3% (inactive),
CCCc1cc(C(=O)Nc2ccc(Cl)cn2)cs1,274% (inactive),
CC1=NN(Cc2ccccc2)C(=O)/C1=C/c1ccc(N(C)C)cc1,-8.44% (inactive),
Cc1csc(NC(=O)CSc2nc(=O)cc(N)n2-c2ccc(F)cc2)n1,-0.578% (inactive),
Clc1ccc(Nc2ncnc3c2nnn3Cc2ccccc2)cc1,-9.13% (inactive),
Cn1cc(/C=C/c2nc3ccccc3c(=O)n2-c2cccc([N+](=O)[O-])c2)c2ccccc21,,10.4 µM (active)
O=C(c1ccc(-n2cnnn2)cc1)N1CCN(C(c2ccccc2)c2ccccc2)CC1,,2.62 µM (active)
CCOC(=O)C1CN(S(=O)(=O)c2ccc(OC)cc2)c2cc(Cl)ccc2O1 (configuration not stated),-15.5% [at 0.00184 µM] (inactive),
Nc1ccccc1SCc1cc([N+](=O)[O-])cc2c1OCOC2,58.4% (inactive),
COc1cc(C2NC(=O)NC(c3ccccc3)=C2C(C)=O)c(Br)cc1OCC(N)=O (configuration not stated),-7.95% (inactive),
Cc1ccc(-n2[nH]c(C)c(/C=N/N3C(=O)c4cccc5cccc(c45)C3=O)c2=O)cc1,-9.64% (inactive),
COc1cccc(NC(=O)c2ccccc2N(Cc2ccccc2)S(C)(=O)=O)c1,-14.6% (inactive),
COc1cc(C(=O)OCC(=O)NC(C)CCc2ccccc2)cc(OC)c1OC (configuration not stated),-10.2% (inactive),
COc1ccc(NC(=S)N2CCC(NC(=O)c3cccc(F)c3)CC2)cc1,6.61% (inactive),
